# Measured values published in PubChem BioAssay (EPA / NIEHS).
# Results filed as inconclusive are left out. The source made the active and inactive calls. How the source made its calls: active means hit-call score of the fitted dose curve at least 0.9, where 1 is the maximum; inconclusive means response in the unintended direction; inactive means score below 0.9.
# Assays:
# [1] = target: rat Catechol-O-Methyl Transferase (COMT), Comt (gene 24267) (UniProt P22734); assay: NVS_ENZ_rCOMT: NovaScreen (NVS) Enzymatic Assay for rat Catechol-O-Methyl Transferase (COMT) (AID 2283235)
# Outline: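 Rat dorsal striatum extract served as COMT source; product quantified by HPLC/spectrophotometry, read at 0 h after dosing. Primary single-concentration screen at 25 uM, followed by concentration series to a 50 uM maximum.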
# [2] = test system: rat Monoamine Oxidase, MAO-A, Central (MAOAC), gene 29253; assay: NVS_ENZ_rMAOAC: NovaScreen (NVS) Enzymatic Assay for rat Monoamine Oxidase, MAO-A, Central (MAOAC) (AID 2283243);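 further: potency refers to inhibition seen as signal drop below DMSO baseline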
# Outline: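 Scintillation read-out of MAO-A activity in rat brain lysate, 1.5 h post-dosing. Primary single-concentration screen: 25 uM, duplicate; actives re-tested in concentration series. DMSO = negative control/baseline.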
# [3] = target: rabbit Imidazoline 2 Central (I2C), CKB (gene 100009085) (UniProt P00567); assay: NVS_ENZ_rabI2C: NovaScreen (NVS) Enzymatic Assay for rabbit Imidazoline 2 Central (I2C) (AID 2283228)
# Sequence of rabbit Imidazoline 2 Central (I2C), CKB (gene 100009085) (P00567 whole entry, looked up): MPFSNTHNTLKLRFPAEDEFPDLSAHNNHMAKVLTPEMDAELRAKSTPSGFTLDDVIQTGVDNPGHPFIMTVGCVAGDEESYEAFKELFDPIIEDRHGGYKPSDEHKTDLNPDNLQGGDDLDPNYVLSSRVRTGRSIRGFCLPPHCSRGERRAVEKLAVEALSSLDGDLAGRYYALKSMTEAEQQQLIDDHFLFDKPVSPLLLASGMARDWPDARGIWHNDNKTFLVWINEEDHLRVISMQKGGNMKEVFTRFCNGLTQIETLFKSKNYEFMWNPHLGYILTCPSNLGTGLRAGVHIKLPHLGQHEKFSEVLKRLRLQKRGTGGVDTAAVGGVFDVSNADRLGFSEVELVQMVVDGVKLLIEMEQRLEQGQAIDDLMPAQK
# Outline: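 Rabbit brain membranes, cell-free; readout by filter-based scintillation counting 1.5 hours after dosing, loss of signal vs DMSO. Initial duplicate test at 25 uM, then concentration-response with 50 uM top concentration.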
# [4] = target: human Vascular Endothelial Growth Factor Receptor 2 (VEGFR2), KDR (gene 3791) (UniProt P35968); assay: NVS_ENZ_hVEGFR2: NovaScreen (NVS) Enzymatic Assay for human Vascular Endothelial Growth Factor Receptor 2 (VEGFR2) (AID 2283230)
# Sequence of human Vascular Endothelial Growth Factor Receptor 2 (VEGFR2), KDR (gene 3791) (P35968 whole entry, looked up): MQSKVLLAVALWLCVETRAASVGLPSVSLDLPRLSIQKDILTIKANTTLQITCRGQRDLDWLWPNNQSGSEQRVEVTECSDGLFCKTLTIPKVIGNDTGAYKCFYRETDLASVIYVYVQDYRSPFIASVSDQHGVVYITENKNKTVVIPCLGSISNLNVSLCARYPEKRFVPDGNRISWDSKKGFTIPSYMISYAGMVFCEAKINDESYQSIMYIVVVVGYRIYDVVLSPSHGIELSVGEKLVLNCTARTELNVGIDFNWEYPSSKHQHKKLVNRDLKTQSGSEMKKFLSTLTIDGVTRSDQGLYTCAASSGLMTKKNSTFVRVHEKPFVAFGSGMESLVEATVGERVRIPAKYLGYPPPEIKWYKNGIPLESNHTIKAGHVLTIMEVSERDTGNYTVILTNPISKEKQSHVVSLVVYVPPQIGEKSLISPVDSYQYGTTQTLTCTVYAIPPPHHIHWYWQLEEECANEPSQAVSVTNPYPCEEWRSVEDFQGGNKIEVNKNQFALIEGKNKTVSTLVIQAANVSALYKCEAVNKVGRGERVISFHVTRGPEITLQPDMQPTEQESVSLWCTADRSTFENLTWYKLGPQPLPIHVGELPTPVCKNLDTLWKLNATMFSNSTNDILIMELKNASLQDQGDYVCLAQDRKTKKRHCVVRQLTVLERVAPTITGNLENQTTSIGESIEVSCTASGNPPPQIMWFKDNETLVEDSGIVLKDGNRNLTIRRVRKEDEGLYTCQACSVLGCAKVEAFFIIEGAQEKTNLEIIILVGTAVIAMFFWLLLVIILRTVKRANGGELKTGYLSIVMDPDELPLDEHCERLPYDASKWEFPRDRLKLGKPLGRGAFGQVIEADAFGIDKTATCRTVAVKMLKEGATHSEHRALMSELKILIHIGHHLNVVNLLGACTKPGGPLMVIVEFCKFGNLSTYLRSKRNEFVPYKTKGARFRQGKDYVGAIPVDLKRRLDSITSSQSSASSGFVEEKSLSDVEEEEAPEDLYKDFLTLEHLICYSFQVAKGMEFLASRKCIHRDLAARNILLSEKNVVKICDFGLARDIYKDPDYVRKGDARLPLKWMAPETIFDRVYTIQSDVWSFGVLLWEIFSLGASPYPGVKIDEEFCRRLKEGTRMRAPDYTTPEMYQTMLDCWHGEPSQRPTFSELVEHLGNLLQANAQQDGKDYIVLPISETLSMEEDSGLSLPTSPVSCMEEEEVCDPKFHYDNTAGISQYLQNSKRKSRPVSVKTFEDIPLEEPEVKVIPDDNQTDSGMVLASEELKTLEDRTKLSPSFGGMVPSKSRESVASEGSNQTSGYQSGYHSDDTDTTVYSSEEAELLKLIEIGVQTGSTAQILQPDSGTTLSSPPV
# Outline: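 Cell-free recombinant VEGFR2 kinase, fluorescent substrate with electrophoretic mobility-shift separation; read 1 h after dosing. Screened at 25 uM in duplicate, hits to concentration-response up to 50 uM; loss-of-signal versus DMSO.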
# [5] = target: rat Acetylcholinesterase (AChE), Ache (gene 83817) (UniProt P37136); assay: NVS_ENZ_rAChE: NovaScreen (NVS) Enzymatic Assay for rat Acetylcholinesterase (AChE) (AID 2283233)
# Sequence of rat Acetylcholinesterase (AChE), Ache (gene 83817) (P37136 whole entry, looked up): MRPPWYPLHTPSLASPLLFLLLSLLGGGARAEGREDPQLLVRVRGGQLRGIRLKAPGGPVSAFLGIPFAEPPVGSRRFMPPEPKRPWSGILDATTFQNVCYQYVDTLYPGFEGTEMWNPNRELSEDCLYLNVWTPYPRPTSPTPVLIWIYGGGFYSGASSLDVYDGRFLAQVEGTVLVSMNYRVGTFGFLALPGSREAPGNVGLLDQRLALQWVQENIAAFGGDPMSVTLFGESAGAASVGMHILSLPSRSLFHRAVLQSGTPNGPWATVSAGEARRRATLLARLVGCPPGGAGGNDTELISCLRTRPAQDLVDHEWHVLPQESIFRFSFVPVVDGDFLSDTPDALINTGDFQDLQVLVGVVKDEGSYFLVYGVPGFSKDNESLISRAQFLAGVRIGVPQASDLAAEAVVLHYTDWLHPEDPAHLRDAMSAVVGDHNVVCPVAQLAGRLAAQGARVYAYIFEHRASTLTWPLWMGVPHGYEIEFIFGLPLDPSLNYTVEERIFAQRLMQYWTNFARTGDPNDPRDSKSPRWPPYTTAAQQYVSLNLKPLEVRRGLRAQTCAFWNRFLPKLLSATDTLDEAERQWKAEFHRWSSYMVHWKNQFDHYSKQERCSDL
# Outline: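 Compounds first screened at 25 uM in duplicate, then those passing threshold tested in concentration series up to 50 uM, against AChE from rat brain membranes. Enzyme activity read by absorbance at 0.33 h; inhibition scored versus DMSO.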
# [6] = target: human Vascular Endothelial Growth Factor Receptor 1 (VEGFR1), FLT1 (gene 2321) (UniProt P17948); assay: NVS_ENZ_hVEGFR1: NovaScreen (NVS) Enzymatic Assay for human Vascular Endothelial Growth Factor Receptor 1 (VEGFR1) (AID 2283226)
# Outline: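 Kinase activity of recombinant human VEGFR1 was read by fluorescence after electrophoretic separation of product from substrate, 1 h post-dosing; initial duplicate single-point testing at 25 uM, followed by concentration-series follow-up, with DMSO as baseline.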
# [7] = target: sheep Cyclooxygenase-2 (Cox2), PTGS2 (gene 443460) (UniProt P79208); assay: NVS_ENZ_oCOX2: NovaScreen (NVS) Enzymatic Assay for sheep Cyclooxygenase-2 (Cox2) (AID 2283231)
# Sequence of sheep Cyclooxygenase-2 (Cox2), PTGS2 (gene 443460) (P79208 whole entry, looked up): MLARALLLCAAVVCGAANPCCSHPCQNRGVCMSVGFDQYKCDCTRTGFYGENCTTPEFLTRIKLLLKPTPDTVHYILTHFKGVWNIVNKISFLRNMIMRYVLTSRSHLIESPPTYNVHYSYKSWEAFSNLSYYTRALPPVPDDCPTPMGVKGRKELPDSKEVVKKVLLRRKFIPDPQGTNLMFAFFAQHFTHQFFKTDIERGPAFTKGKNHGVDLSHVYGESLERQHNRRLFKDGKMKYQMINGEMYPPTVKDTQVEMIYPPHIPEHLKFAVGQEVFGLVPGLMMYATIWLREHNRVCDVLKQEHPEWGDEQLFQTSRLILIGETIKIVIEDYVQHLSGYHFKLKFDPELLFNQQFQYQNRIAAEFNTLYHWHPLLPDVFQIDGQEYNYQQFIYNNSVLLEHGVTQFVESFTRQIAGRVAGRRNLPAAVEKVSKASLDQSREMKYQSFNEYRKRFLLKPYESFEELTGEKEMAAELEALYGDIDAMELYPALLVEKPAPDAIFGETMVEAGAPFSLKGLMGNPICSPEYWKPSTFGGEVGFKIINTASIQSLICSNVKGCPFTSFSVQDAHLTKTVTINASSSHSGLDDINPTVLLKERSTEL
# Outline: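 Enzyme extracted from ovine placenta tested cell-free; activity read colorimetrically by absorbance 0.66 hour after dosing. Primary screen in duplicate at 25 uM; hits rerun as concentration series to 50 uM, loss of signal versus DMSO baseline.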
# [8] = target: human Vascular Endothelial Growth Factor Receptor 3 (VEGFR3), FLT4 (gene 2324) (UniProt P35916); assay: NVS_ENZ_hVEGFR3: NovaScreen (NVS) Enzymatic Assay for human Vascular Endothelial Growth Factor Receptor 3 (VEGFR3) (AID 2283229)
# Outline: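 Chemicals first run in duplicate at 25 uM, with actives re-tested in concentration series to a top of 50 uM. Recombinant VEGFR3 activity measured after 1 h via fluorescence with mobility-shift product separation; inhibition fitted relative to DMSO.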
# [9] = target: rat Monoamine Oxidase, MAO-B, Central (MAOBC), Maob (gene 25750) (UniProt P19643); assay: NVS_ENZ_rMAOBC: NovaScreen (NVS) Enzymatic Assay for rat Monoamine Oxidase, MAO-B, Central (MAOBC) (AID 2283238)
# Sequence of rat Monoamine Oxidase, MAO-B, Central (MAOBC), Maob (gene 25750) (P19643 whole entry, looked up): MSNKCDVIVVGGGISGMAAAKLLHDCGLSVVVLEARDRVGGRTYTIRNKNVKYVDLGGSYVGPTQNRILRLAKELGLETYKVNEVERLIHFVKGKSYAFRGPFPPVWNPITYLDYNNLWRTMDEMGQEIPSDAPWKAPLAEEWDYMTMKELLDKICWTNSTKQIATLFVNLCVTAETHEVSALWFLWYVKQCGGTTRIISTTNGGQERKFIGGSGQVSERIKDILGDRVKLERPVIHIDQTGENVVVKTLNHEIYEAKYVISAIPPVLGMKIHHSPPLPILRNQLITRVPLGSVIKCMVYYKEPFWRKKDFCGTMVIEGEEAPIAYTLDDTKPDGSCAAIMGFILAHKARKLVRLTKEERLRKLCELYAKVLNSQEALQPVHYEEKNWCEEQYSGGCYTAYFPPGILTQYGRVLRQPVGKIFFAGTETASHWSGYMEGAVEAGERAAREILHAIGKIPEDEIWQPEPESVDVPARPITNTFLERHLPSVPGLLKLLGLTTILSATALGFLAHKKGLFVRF
# Outline: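 Actives from a duplicate 25 uM screen went on to singleton concentration-response with a 50 uM maximum. Enzyme source was rat brain tissue MAO-B, assayed cell-free. Radiolabelled product was counted by scintillation 1.17 h post-dose, with signal loss relative to DMSO.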
# [10] = target: human Sirtuin 3 (SIRT3), SIRT3 (gene 23410) (UniProt Q9NTG7); assay: NVS_ENZ_hSIRT3: NovaScreen (NVS) Enzymatic Assay for human Sirtuin 3 (SIRT3) (AID 2283222)
# Sequence of human Sirtuin 3 (SIRT3), SIRT3 (gene 23410) (Q9NTG7 whole entry, looked up): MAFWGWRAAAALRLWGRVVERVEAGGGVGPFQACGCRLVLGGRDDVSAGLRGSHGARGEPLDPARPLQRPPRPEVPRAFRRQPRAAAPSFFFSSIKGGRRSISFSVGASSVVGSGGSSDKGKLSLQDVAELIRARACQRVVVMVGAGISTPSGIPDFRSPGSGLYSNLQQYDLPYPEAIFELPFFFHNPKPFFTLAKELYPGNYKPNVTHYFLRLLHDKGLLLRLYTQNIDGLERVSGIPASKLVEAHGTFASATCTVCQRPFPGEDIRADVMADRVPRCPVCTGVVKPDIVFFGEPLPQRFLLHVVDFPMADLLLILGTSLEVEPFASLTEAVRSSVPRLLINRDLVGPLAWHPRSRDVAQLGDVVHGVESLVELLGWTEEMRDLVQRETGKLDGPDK
# Outline: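 Cell-free enzyme assay with recombinant protein and fluorescent substrate, product separated by electrophoretic mobility shift; read 1 hour after dosing. Screened in duplicate at 25 uM, then singleton concentration-response up to 50 uM; loss of signal versus DMSO.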
# [11] = target: human Tropomyosin Receptor Kinase A (TRKA), NTRK1 (gene 4914) (UniProt P04629); assay: NVS_ENZ_hTrkA: NovaScreen (NVS) Enzymatic Assay for human Tropomyosin Receptor Kinase A (TRKA) (AID 2283224)
# Outline: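 Compounds were screened at 25 uM in duplicate, then concentration series to a 50 uM top for those meeting threshold (e.g. 30% inhibition). Enzyme was recombinant human TrkA, incubated 1 h. Product formation was quantified by fluorescence after mobility-shift separation.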
# [12] = target: human Tyrosine Protein Kinase Receptor Tie-2 (Tie2), TEK (gene 7010) (UniProt Q02763); assay: NVS_ENZ_hTie2: NovaScreen (NVS) Enzymatic Assay for human Tyrosine Protein Kinase Receptor Tie-2 (Tie2) (AID 2283225)
# Sequence of human Tyrosine Protein Kinase Receptor Tie-2 (Tie2), TEK (gene 7010) (Q02763 whole entry, looked up): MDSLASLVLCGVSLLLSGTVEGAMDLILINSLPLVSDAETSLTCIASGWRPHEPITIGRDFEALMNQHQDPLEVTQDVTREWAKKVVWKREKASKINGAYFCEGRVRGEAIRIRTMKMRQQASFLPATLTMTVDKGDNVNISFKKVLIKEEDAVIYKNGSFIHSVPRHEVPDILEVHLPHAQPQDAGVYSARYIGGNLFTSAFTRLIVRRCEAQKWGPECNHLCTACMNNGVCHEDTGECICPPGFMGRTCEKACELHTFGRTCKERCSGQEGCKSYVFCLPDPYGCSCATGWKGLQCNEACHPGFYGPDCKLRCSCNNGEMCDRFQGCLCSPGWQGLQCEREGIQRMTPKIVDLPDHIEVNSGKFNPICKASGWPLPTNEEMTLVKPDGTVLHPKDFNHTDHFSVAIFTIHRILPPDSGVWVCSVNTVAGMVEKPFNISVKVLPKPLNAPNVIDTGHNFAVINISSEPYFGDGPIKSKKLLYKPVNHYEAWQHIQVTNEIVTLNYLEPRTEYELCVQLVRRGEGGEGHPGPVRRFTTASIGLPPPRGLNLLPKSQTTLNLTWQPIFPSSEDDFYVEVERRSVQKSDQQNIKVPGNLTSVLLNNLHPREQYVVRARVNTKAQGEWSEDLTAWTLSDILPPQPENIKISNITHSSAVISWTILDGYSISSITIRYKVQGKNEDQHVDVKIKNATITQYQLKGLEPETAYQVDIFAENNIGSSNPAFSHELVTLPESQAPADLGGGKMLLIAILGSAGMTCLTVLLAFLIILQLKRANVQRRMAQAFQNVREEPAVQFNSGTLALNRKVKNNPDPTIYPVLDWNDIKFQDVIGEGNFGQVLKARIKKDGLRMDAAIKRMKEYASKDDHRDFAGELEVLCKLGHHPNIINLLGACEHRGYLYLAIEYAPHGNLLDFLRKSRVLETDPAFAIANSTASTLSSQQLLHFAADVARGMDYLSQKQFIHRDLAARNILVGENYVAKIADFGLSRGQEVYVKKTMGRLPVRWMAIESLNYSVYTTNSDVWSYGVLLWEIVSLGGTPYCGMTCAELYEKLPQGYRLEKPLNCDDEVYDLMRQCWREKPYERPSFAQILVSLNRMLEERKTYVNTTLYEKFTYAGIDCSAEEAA
# Outline: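 Substrate and product were separated by mobility shift and detected by fluorescence after a 1-hour reaction with recombinant Tie2. Chemicals passing a 25 uM single-point screen were titrated to a maximum of 50 uM. Results were normalized to DMSO baseline.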
compound,measurement,setting,value
CCC(C)(CC)c1cc(NC(=O)c2c(OC)cccc2OC)on1,outcome,[1],inactive
Nc1ccc(-c2ccc(N)cc2)cc1,AC50,[2],16.6 µM (active)
CCCCCCCCCC[N+](C)(C)CCCCCCCCCC,AC50,[3],11.8 µM (active)
same,AC50,[4],26 µM (active)
same,AC50,[2],34 µM (active)
C[C@]12CCC(=O)C=C1CC[C@@H]1[C@@H]2CC[C@]2(C)C(=O)CC[C@@H]12,AC50,[5],24.4 µM (active)
CC(C)C(=O)OCC(C)(C)C(OC(=O)C(C)C)C(C)C (configuration not stated),outcome,[6],inactive
Cc1cccc(C)c1N,outcome,[7],inactive
O=C(O)C(F)(F)C(F)(F)C(F)(F)C(F)(F)C(F)(F)F,outcome,[8],inactive
CCOCCOC(C)=O,outcome,[9],inactive
CCCN(CCC)N=O,outcome,[10],inactive
same,outcome,[11],inactive
same,outcome,[12],inactive
same,outcome,[4],inactive
Cc1cc2c3c(c1)C(c1ccccc1)=N[C@@H](NC(=O)c1ccncc1)C(=O)N3CC2,outcome,[10],inactive
same,outcome,[12],inactive
CCOC(=O)C(O)(c1ccc(Cl)cc1)c1ccc(Cl)cc1,outcome,[4],inactive
